PubChem BioAssay (NCATS)
Inconclusive results are not listed. Activity calls are given as the source filed them. Unless noted, the call rests on the fitted dose curve; in most records, active means well fitted curve in the direction sought with a large enough effect; inconclusive means small, poorly fitted or top-dose-only effect, or another doubt; inactive means no such curve, though single readings can be large; an effect the other way counts as inactive or inconclusive.

Key:
[1] = Cell Viability - BJ (AID 421; calls by dose curve;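 further: potency means the concentration at half of the fitted maximal effect; cells exposed to compound for 40 hours at 37 °C before readout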); settings: BJ fibroblast viability, qHTS
Summary of the method: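 Normal human BJ foreskin fibroblasts, 1500/well in complete medium, treated 40 hr at 37 °C. Cellular ATP by CellTiter-Glo luminescence; normalized to DMSO and 100 uM tamoxifen, AC50 from Hill fit.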

[2] = Cell Viability - Jurkat (AID 426;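 active means dose-dependent loss of cell ATP signal giving a full or clear fitted curve, ranked by lower potency value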; further: potency means the concentration at half of the fitted maximal effect); settings: qHTS
Summary of the method: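 Cytotoxicity was scored as loss of cellular ATP, measured by luciferase-based luminescence, in Jurkat clone E6-1 cells after 40 h compound treatment; tamoxifen and doxorubicin served as positive controls.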

[3] = Cell Viability - Hek293 (AID 427;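 active means compounds whose dose-response curve shows a full or clear partial loss of cell viability, called from curve shape rather than a numeric limit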;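 further: potency means the concentration at half of the fitted maximal effect; cells exposed to compound for 40 hours at 37 °C before reading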); settings: qHTS
Summary of the method: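 HEK293 cells in complete medium were exposed to compound for 40 hr at 37 °C, then cellular ATP was read by CellTiter-Glo luminescence. Data were normalized to DMSO (basal) and 100 uM tamoxifen (100% inhibition), and AC50 came from Hill fits.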

[4] = Cell Viability - HepG2 (AID 433; calls by dose curve;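 further: potency means the concentration at half of the fitted maximal effect; potency for ATP loss meaning cytotoxicity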); settings: qHTS
Summary of the method: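 Cytotoxicity read as ATP loss (CellTiter-Glo luminescence) after 40 hr compound exposure of HepG2, 1500 cells/well, 37 °C. AC50 by Hill equation; 0% set by DMSO, 100% inhibition by 100 uM tamoxifen.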

[5] = Cell Viability - MRC5 (AID 434; calls by dose curve;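 further: potency means the concentration at half of the fitted maximal effect; potency reflects cytotoxicity seen as loss of intracellular ATP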); settings: MRC5 lung fibroblast viability, qHTS
Summary of the method: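 AC50 values come from Hill-equation fits of intracellular ATP loss, measured by CellTiter-Glo luminescence. Normal lung fibroblasts (MRC5) had 40 hr compound treatment at 37 C, normalized between DMSO and 100 uM tamoxifen.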

[6] = Cell Viability - SK-N-SH (AID 435; calls by dose curve; further: potency means the concentration at half of the fitted maximal effect); settings: SK-N-SH neuroblastoma cell viability qHTS
Summary of the method: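 qHTS cytotoxicity: CellTiter-Glo ATP luminescence after 40 h compound exposure of human neuroblastoma SK-N-SH cells at 37 °C. AC50 derived by Hill-equation fitting, with DMSO as basal and 100 uM tamoxifen as full inhibition.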

[7] = target: Mitogen-activated protein kinase 10 (Mus musculus) (UniProt Q61831); assay: JNK3 AlphaScreen Assay (AID 530; active means well fitted curve in either direction with a large enough effect, not every such curve was filed as active;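 further: kinase came from lysate of stimulated human HepG2 cells; signal reports phosphorylation of biotinylated GST-cJun 1-79 at Ser73 with 10 µM ATP; on the % scale 0 is the no-effect control and ±100 the full control effect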); settings: JNK3 lysate, c-Jun phosphorylation; series mostly up to 57.1 µM
Summary of the method: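 Kinase buffer: 20 mM Tris-HCl pH 7.6, 10 mM MgCl2, 1 mM DTT, 0.1 mM Na3VO4, 0.01% Tween-20; ATP 10 uM. Substrate biotin-GST-cJun(1-79), enzyme from activated HepG2 lysates. Detection by Ser73 phospho-antibody AlphaScreen.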

[8] = Cell Viability - N2a (AID 540); settings: N2a mouse neuroblastoma cell viability; activity change, negative = cytotoxicity: at 92.2 µM (top of the series);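 further: plate controls were DMSO alone for no effect and tamoxifen control for full effect; nearly all actives have a fitted effect of over 45% in size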
Summary of the method: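 In this qHTS cytotoxicity screen, ATP-dependent luciferase luminescence reports viable N2a cells after a 40 hr compound exposure in complete culture medium. Potencies are AC50 values from standard Hill equation fits.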

[9] = Cell Viability - NIH 3T3 (AID 541); settings: NIH 3T3 cell viability, qHTS; activity change, negative = cytotoxicity: at 92.2 µM (top of the series);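 further: plate controls were DMSO alone for no effect and tamoxifen positive control for full effect; nearly all actives have a fitted effect of over 25% in size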
Summary of the method: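 In this cytotoxicity screen, acute toxicity is scored as an ATP drop measured by CellTiter-Glo in NIH 3T3 fibroblasts following a 40 hr, 37 °C incubation with compound.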

[10] = Cell Viability - HUV-EC-C (AID 542); settings: HUV-EC-C endothelial cell viability, qHTS; series mostly up to 92.2 µM; further: on the % scale 0 is the no-effect control and ±100 the full control effect; nearly all actives have a fitted effect of over 35% in size
Summary of the method: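 Concentration-dependent ATP loss in HUV-EC-C cells is the measure. Exposure lasts 40 hr at 37 °C; luminescence follows CellTiter-Glo addition, and Hill fits give AC50.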

[11] = Cell Viability - H-4-II-E (AID 543); settings: H-4-II-E rat hepatoma viability; series mostly up to 92.2 µM; further: on the % scale 0 is the no-effect control and ±100 the full control effect; nearly all actives have a fitted effect of over 35% in size
Summary of the method: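 AC50 from Hill-modelled qHTS concentration-response curves. H-4-II-E rat hepatoma cells in complete medium, 40 hr exposure at 37 °C, viability by CellTiter-Glo ATP luminescence.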

[12] = Cell Viability - SH-SY5Y (AID 544); settings: SH-SY5Y neuroblastoma cell viability; viability change, negative = cytotoxic: at 92.2 µM (top of the series); further: nearly all actives have a fitted effect of over 55% in size
Summary of the method: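 Quantitative HTS in SH-SY5Y neuroblastoma cells, 40 hr treatment at 37 °C, ATP content by luciferase luminescence; AC50 from Hill fits.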

[13] = Cell Viability - Renal Proximal Tubule (AID 545); settings: renal proximal tubule cells viability, primary cells of rat origin; series mostly up to 91.7 µM; further: nearly all actives have a fitted effect of over 40% in size
Summary of the method: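 Viability taken as intracellular ATP (CellTiter-Glo luminescence) after 40 hr, 37 °C compound treatment of primary proximal tubule cells from rat kidney, 1000 cells/well; Hill-equation fits of qHTS concentration-response data gave AC50.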

[14] = Cell Viability - Mesenchymal (AID 546); settings: mesenchymal cells viability, qHTS; series mostly up to 91.7 µM;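 further: cells exposed to compound for 40 hours before reading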
Summary of the method: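 CellTiter-Glo luminescence (intracellular ATP, 20 min room temperature) after 40 hr compound exposure at 37 °C of 1000 glomerulus-derived human kidney mesenchymal cells/well; AC50 values obtained by fitting qHTS concentration-response data to the Hill equation.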

[15] = Cellular Toxicity (caspase-3) Jurkat (AID 655); settings: Jurkat caspase-3 activation, luminescence; caspase-3 activation: at 92.2 µM (top of the series), DMSO = 0%, tamoxifen = 100%;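 further: cells exposed to compound for 16 h at 37 °C before reading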
Summary of the method: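 Luminescent Caspase-Glo 3/7 read-out (20 min, room temperature) after 16 h compound treatment at 37 C of 5000 Jurkat cells per well. AC50 derived by Hill-equation fitting, scaled between DMSO basal and 100 uM tamoxifen stimulation.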

[16] = Cellular Toxicity (caspase-3) HUV-EC-C (AID 656); settings: HUV-EC-C cells, caspase-3 activation (apoptosis), vehicle = 0, 100 µM tamoxifen = 100%; series mostly up to 92.2 µM
Summary of the method: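 Luminescent Caspase-Glo 3/7 readout after 16 h, 37 °C compound exposure of HUV-EC-C endothelial cells, 1000 per well, complete medium. AC50 derived by Hill fitting, with DMSO as baseline and 100 uM tamoxifen as full activation.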

[17] = Cellular Toxicity (caspase-3) BJ (AID 658); settings: BJ fibroblasts, luminescence, normalized: DMSO 0%, staurosporine 100%; series mostly up to 91.7 µM
Summary of the method: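 Caspase-Glo 3/7 luminescence, read 1 hr after reagent at room temperature, in normal BJ fibroblasts exposed 16 hours at 37 °C. AC50 values from Hill-equation concentration-response, scaled between DMSO basal and 10 uM staurosporine as 100%.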

[18] = Cellular Toxicity (caspase-3) MRC-5 (AID 659); settings: MRC-5 cells, luminescence, normalized: DMSO 0%, 10 µM staurosporine 100%; series mostly up to 91.7 µM
Summary of the method: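 Luminescent Caspase-Glo 3/7 read-out (1 h, room temperature) after a 16 h, 37 °C compound exposure of MRC-5 lung fibroblasts at 1500 cells/well. Concentration-response AC50 from Hill equation; 0% DMSO, 100% 10 uM staurosporine.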

[19] = Cellular Toxicity (caspase-3) HepG2 (AID 654); settings: HepG2 caspase-3 activation, luminescence; series mostly up to 92.2 µM;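 further: cells exposed to compound for 16 hours before reading; 0% = DMSO alone and 100% = caspase signal from 100 µM tamoxifen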
Summary of the method: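 Concentration-response AC50 values reflect caspase-3/7 induction in HepG2 cells after 16 hours of compound exposure, quantified by luminescence from liberated aminoluciferin and referenced to 100 uM tamoxifen as full stimulation.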

[20] = Cellular Toxicity (caspase-3) SHSY5Y (AID 657); settings: SH-SY5Y caspase-3 activation, DMSO zero, 10 µM staurosporine = 100%; series mostly up to 91.7 µM
Summary of the method: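 Luminescent Caspase-Glo 3/7 read-out, 1 hr room temperature, follows 16 hours of compound treatment of SH-SY5Y cells at 37 °C. Normalization: DMSO basal, 10 uM staurosporine as 100%; AC50 values from Hill-equation concentration-response fits.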

O=Cc1cccc(Br)c1
inactive: Potency [1] > 92 µM | Potency [2] > 92 µM | Potency [3] > 92 µM | Potency [4] > 92 µM | Potency [5] > 92 µM | Potency [6] > 92 µM | outcome [7] | activity change, negative = cytotoxicity [8] 0.0642% | Potency [9] | Potency [10] | Potency [11] | Potency [12] | Potency [13] | Potency [14] | caspase-3 activation [15] 2.44% | outcome [16] | outcome [17] | outcome [18]

FB(F)F
inactive: Potency [1] > 92 µM | Potency [2] > 92 µM | Potency [3] > 92 µM | Potency [4] > 92 µM | Potency [5] > 92 µM | Potency [6] > 92 µM | outcome [7] | activity change, negative = cytotoxicity [8] 5.96% | Potency [9] | Potency [10] | Potency [11] | Potency [12] | Potency [13] | Potency [19] | caspase-3 activation [15] 1.14% | outcome [16] | outcome [20] | outcome [17] | outcome [18]

ClC/C=C/CCl
inactive: Potency [1] > 92 µM | Potency [2] > 92 µM | Potency [3] > 92 µM | Potency [4] > 92 µM | Potency [5] > 92 µM | Potency [6] > 92 µM | outcome [7] | activity change, negative = cytotoxicity [8] -2.88% | Potency [9] | Potency [10] | Potency [11] | Potency [12] | Potency [13] | Potency [14] | caspase-3 activation [15] 1.47% | outcome [16] | outcome [20] | outcome [17] | outcome [18]

Cc1cccc2cccnc12
inactive: Potency [1] > 92 µM | Potency [2] > 92 µM | Potency [3] > 92 µM | Potency [4] > 92 µM | Potency [5] > 92 µM | Potency [6] > 92 µM | outcome [7] | activity change, negative = cytotoxicity [8] -0.348% | Potency [9] | Potency [10] | Potency [11] | Potency [12] | Potency [13] | Potency [14] | caspase-3 activation [15] -0.137% | outcome [16] | outcome [17] | outcome [18]

CCCOCC(C)OCC(C)O (configuration not stated)
inactive: Potency [1] > 92 µM | Potency [2] > 92 µM | Potency [3] > 92 µM | Potency [4] > 92 µM | Potency [5] > 92 µM | Potency [6] > 92 µM | outcome [7] | activity change, negative = cytotoxicity [8] -9.53% | Potency [9] | Potency [10] | Potency [11] | Potency [12] | Potency [13] | Potency [14] | caspase-3 activation [15] -2.41% | outcome [16] | outcome [18]

CCCCCCC=O
inactive: Potency [1] > 92 µM | Potency [2] > 92 µM | Potency [3] > 92 µM | Potency [4] > 92 µM | Potency [5] > 92 µM | Potency [6] > 92 µM | outcome [7] | activity change, negative = cytotoxicity [8] -2.45% | Potency [9] | Potency [10] | Potency [11] | Potency [12] | Potency [13] | Potency [14] | caspase-3 activation [15] 0.767% | outcome [16] | outcome [20] | outcome [17] | outcome [18]

C(=C/c1ccccc1)/c1ccccc1
inactive: Potency [1] > 92 µM | Potency [2] > 92 µM | Potency [3] > 92 µM | Potency [4] > 92 µM | Potency [5] > 92 µM | Potency [6] > 92 µM | outcome [7] | activity change, negative = cytotoxicity [8] -0.717% | Potency [9] | Potency [10] | Potency [11] | Potency [12] | Potency [14] | Potency [19] | caspase-3 activation [15] 0.745% | outcome [16] | outcome [20] | outcome [17] | outcome [18]

CCCCC(=O)N(C)C
inactive: Potency [1] > 92 µM | Potency [2] > 92 µM | Potency [3] > 92 µM | Potency [4] > 92 µM | Potency [5] > 92 µM | Potency [6] > 92 µM | outcome [7] | activity change, negative = cytotoxicity [8] -2.03% | Potency [9] | Potency [10] | Potency [11] | Potency [12] | Potency [13] | Potency [14] | caspase-3 activation [15] -0.841% | outcome [16] | outcome [20] | outcome [18]
